Reference: PubChem BioAssay AID2098 (Broad Institute, 2009)
The whole screen tested about 300,000 compounds, of which about 2,300 (0.77%) were called active. The entries come from a sample that favours actives as a whole. Values without a mark were called inactive.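 How the source made its calls: active means more than half of replicate wells show activity change below -50%, luminescence cut by over half; inconclusive means some wells, but at most half, below -50%; inactive means no replicate well below -50%.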

Experiment: HSF1 inhibitors in luciferase reporter cells, primary screen, cell-based, NIH3T3, luminescence (AID 2098);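 further: luciferase reports HSF-1 transcriptional activity via heat shock element; 0% = median of DMSO wells and -100% = zero luminescence signal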
Details: NIH3T3-HGL HSE-luciferase, MG132-induced, luminescence 8 h; hits give low values; screened at 7.5 µM (by protocol)
`N#CCCN(C(=O)COC(=O)c1ccc(S(=O)(=O)N2CCCCCC2)cc1)c1ccccc1` gave an activity change, negative = inhibition of 0.525%.
In the case of `COc1ccc(C)cc1S(=O)(=O)Nc1cc2c3c(c1)CCC(=O)N3CCC2`, the activity change, negative = inhibition is reported as -68.5% (active).
For `NS(=O)(=O)c1ccc(CNC(=O)c2cccc(Oc3ccccc3)c2)cc1`, the activity change, negative = inhibition was -1.65%.
In the case of `Cc1cccc(NC(=O)c2nc(S(=O)(=O)Cc3ccccc3)ncc2Cl)c1`, the activity change, negative = inhibition is reported as -83.8% (active).
Compound `Cc1sc2nc(CSCC(=O)NC3CCCCC3)[nH]c(=O)c2c1C` has an activity change, negative = inhibition of 16.5%.
Work on `Cc1ccc2nc(SCC(=O)Nc3cccc4ccccc34)nc(=O)n2c1` yielded an activity change, negative = inhibition of 4.93%.
For `S=C(NCCc1ccccc1)NCC1CCCO1` (centres undefined), the activity change, negative = inhibition was 14%.
Compound `CN1CCN(c2cc(=O)n(-c3ccc(Cl)cc3)c(=O)[nH]2)CC1` has an activity change, negative = inhibition of -10.9%.
`O=[N+]([O-])c1cccc(S(=O)(=O)NCc2ccccn2)c1` showed an activity change, negative = inhibition of -1.49%.
Compound `Cc1ccc(S(=O)(=O)N(Cc2cccc([N+](=O)[O-])c2)C(=O)N2CCN(C)CC2)cc1` has an activity change, negative = inhibition of -0.764%.
`O=C1CC2(CCCC2)Oc2ccc(Cl)cc21` gave an activity change, negative = inhibition of -9.81%.
With `CCOc1cc(NS(=O)(=O)c2ccc(OC)cc2)c(OCC)cc1NC(C)=O` the activity change, negative = inhibition was -13.5%.
`Cc1nc2ccccc2n1CC(O)c1ccccc1` (centres undefined) gave an activity change, negative = inhibition of -6.27%.
Compound `NS(=O)(=O)c1ccc(CCNc2nc(C(F)(F)F)nc3ccccc23)cc1` has an activity change, negative = inhibition of -2.88%.
Work on `CCOC(=O)c1c(C)[nH]c(C)c1S(=O)(=O)N(C)CC(=O)Nc1ccccc1C` yielded an activity change, negative = inhibition of 4.41%.
`Clc1ccc(Nc2ccc3ccccc3n2)cc1` showed an activity change, negative = inhibition of 6.43%.
In the case of `O=C(Nc1cccnc1)c1noc2c1CCCCC2`, the activity change, negative = inhibition is reported as -52.6% (active).
In the case of `Cc1cc(C(=O)CSc2nc(N)cc(=O)[nH]2)c(C)n1Cc1ccco1`, the activity change, negative = inhibition is reported as -33.6%.
In the case of `O=C(COc1cccc2c1CCNC2=O)NC1CCCCC1`, the activity change, negative = inhibition is reported as -0.75%.
`Cc1cccc(C(=O)NNC(=O)c2cccc([N+](=O)[O-])c2)c1` showed an activity change, negative = inhibition of -3.12%.
`O=C(NCCc1ccco1)C(=O)NCCC1CCCCN1S(=O)(=O)c1ccccc1` (centres undefined) gave an activity change, negative = inhibition of 1.49%.
`Cc1ccc(CNS(=O)(=O)CCNC(=O)c2ccccc2)cc1` gave an activity change, negative = inhibition of -2.85%.
In the case of `C=CCNC(=O)C1CC2c3ccccc3C1c1ccccc12` (centres undefined), the activity change, negative = inhibition is reported as -1.08%.
For `Cc1ccccc1N1CC(C(=O)Nc2ccc(S(=O)(=O)N3CCCC3)cc2)CC1=O` (centres undefined), the activity change, negative = inhibition was -1.85%.
In the case of `Cc1ccc(-n2c(=O)cc(N3CCN(Cc4ccccc4)CC3)[nH]c2=O)cc1`, the activity change, negative = inhibition is reported as -57.4% (active).
For `O=S(=O)(/C=C/c1ccccc1)N1CCNCC1`, the activity change, negative = inhibition was 0.181%.
In the case of `COc1ccc([C@@H]2[C@@H]3C(=O)N(C(C)(C)C)C(=O)[C@@H]3[C@]3(Cc4ccccc4)C(=O)N(c4cccc(Br)c4)C(=O)N23)cc1`, the activity change, negative = inhibition is reported as -4.65%.
Work on `NS(=O)(=O)c1ccc(CCNC(=O)CN2C(=O)c3ccccc3S2(=O)=O)cc1` yielded an activity change, negative = inhibition of -3.35%.
Compound `COc1ccccc1C(=O)NCCC(=O)NCC(c1ccco1)N1CCCCC1` (centres undefined) has an activity change, negative = inhibition of -1.06%.
`Cc1ccc(C)c(NC(=S)NCC(c2cccnc2)N2CCOCC2)c1` (centres undefined) gave an activity change, negative = inhibition of -6.11%.
With `CCCNC(=O)c1ccc(N2CCC3(CC2)CC(c2cccc(Br)c2)=NO3)c(NC(=O)c2ccco2)c1` the activity change, negative = inhibition was -5.02%.
`COc1ccc(Nc2cc(Cl)ccc2C(=O)O)cn1` gave an activity change, negative = inhibition of 0.861%.
With `Cc1nc2cc3c(cc2s1)OCO3` the activity change, negative = inhibition was 3.71%.
For `COc1cc(/C=N/NC(=O)c2cc(C)n(-c3ccc(F)cc3)c2C)cc(OC)c1O`, the activity change, negative = inhibition was -15.3%.
Compound `COC(=O)C1=CN(C)C=C(C(=O)OC)C1c1ccc(Cl)cc1Cl` has an activity change, negative = inhibition of 6.26%.
In the case of `COc1ccc(Cl)cc1C=CC=Nc1ccc(S(N)(=O)=O)cc1`, the activity change, negative = inhibition is reported as -18.4%.
Compound `O=C(Nc1ccnn1C1CCN(Cc2cccc(OCCO)c2)CC1)C1CCCC1` has an activity change, negative = inhibition of -3.05%.
Compound `COc1cccc(CN(C)CC(=O)NCc2ccccc2Cl)c1OC` has an activity change, negative = inhibition of -1.39%.
Compound `Cc1ccc(S(=O)(=O)N(NC2=NS(=O)(=O)c3ccccc32)C(=O)c2ccccc2)cc1` has an activity change, negative = inhibition of -2.65%.
Work on `O=C(Nc1cccnc1)c1cccc(S(=O)(=O)N2CCCC2)c1` yielded an activity change, negative = inhibition of -0.574%.
`CCOc1ccc(NS(=O)(=O)c2ccc(C(=O)NC3CCN(Cc4ccccc4)CC3)cc2)cc1` gave an activity change, negative = inhibition of -0.719%.
With `O=C(Cn1c(=O)n(Cc2ccco2)c(=O)c2ccccc21)NCC1CCCO1` (centres undefined) the activity change, negative = inhibition was 0.503%.
With `COc1ccccc1C(=O)NC(=O)COC(=O)c1ccco1` the activity change, negative = inhibition was -2.8%.
Work on `COc1ccc(C(=O)NCC(c2ccco2)N2CCc3ccccc32)cc1OC` (centres undefined) yielded an activity change, negative = inhibition of 2.71%.
Work on `O=C(O)c1cccc(NC(=O)c2cc(-c3cccc(Cl)c3)nc3ccccc23)c1` yielded an activity change, negative = inhibition of -10.6%.
`O=C(c1noc2c1CCCC2)N1CCc2ccccc2C1` gave an activity change, negative = inhibition of 12.4%.
With `COc1cccc(OCC(=O)NNC(=O)c2cnccn2)c1` the activity change, negative = inhibition was -5.69%.
Compound `O=C(NC1CCCCC1)c1cc([N+](=O)[O-])ccc1N1CCOCC1` has an activity change, negative = inhibition of 0.205%.
For `O=C(Nc1nnc(S(=O)(=O)N2CCOCC2)s1)c1cccc(Br)c1`, the activity change, negative = inhibition was 4.12%.
In the case of `CCc1ccc(C(CNc2nc(C(F)(F)F)nc3ccccc23)N(C)C)cc1` (centres undefined), the activity change, negative = inhibition is reported as -82% (active).
Work on `Cn1c(SCC(=O)c2ccccc2)ncc(C(=O)Nc2ccc(F)cc2)c1=O` yielded an activity change, negative = inhibition of 3.83%.
For `Cn1c(-c2sc3cc(C(F)(F)F)cnc3c2-c2ccccc2)n[nH]c1=S`, the activity change, negative = inhibition was -4.57%.
`O=C(c1ccc(NS(=O)(=O)c2ccc3[nH]c(=O)[nH]c3c2)cc1)N1CCCCC1` gave an activity change, negative = inhibition of -2.36%.
`COc1ccc(N(CC(=O)NC2CCCCC2)S(=O)(=O)c2c(C)[nH]c(=O)[nH]c2=O)cc1` showed an activity change, negative = inhibition of 4.32%.
`CC(C)(C)C(=O)COC(=O)c1cc(S(=O)(=O)N2CCCCC2)ccc1N1CCOCC1` showed an activity change, negative = inhibition of 0.13%.
In the case of `O=C(Nc1nnc(S(=O)(=O)N2CCCCCC2)s1)c1cccc(Br)c1`, the activity change, negative = inhibition is reported as -56% (active).
`CCC(=O)N1CCc2cc(Br)c(S(=O)(=O)NCCN3CCCCC3CC)cc21` (centres undefined) showed an activity change, negative = inhibition of -1.08%.
Work on `c1ccc(-c2c[nH]c(-c3ccccc3)c2)cc1` yielded an activity change, negative = inhibition of -83.8%.
With `O=C1CN(C(=O)COc2c(Cl)cccc2Cl)c2ccccc2N1` the activity change, negative = inhibition was -74.4% (active).
With `COc1ccc(CCNCC(O)Cn2ccc3ccccc32)cc1OC` (centres undefined) the activity change, negative = inhibition was -87.6% (active).
Work on `COc1cccc(CCNC(=O)COc2cccc3c2OC(C)(C)C3)c1` yielded an activity change, negative = inhibition of -0.825%.
`COc1ccc(C(=O)O/N=C(\N)c2ccccn2)cc1[N+](=O)[O-]` showed an activity change, negative = inhibition of 12.7%.
With `COc1ccc(C(=O)Nc2ccccc2C(=O)N/N=C/c2ccc(O)c(OC)c2)cc1` the activity change, negative = inhibition was -88.5% (active).
In the case of `COc1ccc(NC(=O)/C(Cl)=C(/Cl)S(=O)Cc2ccc(C)cc2)cn1` (centres undefined), the activity change, negative = inhibition is reported as -94.7% (active).
In the case of `O=S(=O)(NCc1ccccn1)c1ccc(F)cc1`, the activity change, negative = inhibition is reported as -83.2% (active).
For `Cc1cccc(C(=O)NC(=S)N2CCN(c3ccc([N+](=O)[O-])cc3)CC2)c1`, the activity change, negative = inhibition was -62.5% (active).
For `C#CCNC(=O)[C@H](Cc1ccc(C(=O)c2ccccc2)cc1)NC(=O)OC(C)(C)C`, the activity change, negative = inhibition was 5.42%.
Compound `COc1ccc(NS(=O)(=O)c2ccc(C)c(C(=O)N(C)Cc3ccc(OC)cc3OC)c2)cc1` has an activity change, negative = inhibition of -0.123%.
For `COc1ccc(C(=O)OCC(=O)NCCCc2ccccc2)cc1OC`, the activity change, negative = inhibition was -6.5%.
For `CCn1ccnc1CN(C)C(=O)c1cc(COc2ccc(-n3cncn3)cc2)on1`, the activity change, negative = inhibition was -9.56%.
For `COc1ccc(/C=C2/S/C(=N/N=C3\CC4CCC3(C)C4(C)C)NC2=O)cc1` (centres undefined), the activity change, negative = inhibition was -80.6% (active).
`OCCCNc1nc(-c2ccccc2)c2cc(Cl)ccc2n1` showed an activity change, negative = inhibition of -1.41%.
`COC(=O)c1ccc(OCC(O)CN(CCO)CC(O)Cn2ccc3ccccc32)cc1` (centres undefined) showed an activity change, negative = inhibition of -1.93%.
Work on `Cc1cccc(-n2ncc(C#N)c2-n2cccc2)c1` yielded an activity change, negative = inhibition of 2.7%.
Work on `CC(C)n1cnc2c(Nc3cccc(Cl)c3)nc(N(CCO)CCCO)nc21` yielded an activity change, negative = inhibition of -11.1%.
For `O=C(NCCS(=O)(=O)NCc1ccc(F)cc1)c1ccccc1`, the activity change, negative = inhibition was 0.252%.
In the case of `CCOc1ccc(NC(=O)CN(C)C(=O)COc2cccc(CC)c2)cc1OCC`, the activity change, negative = inhibition is reported as 3.71%.
With `Cc1cc(C(=O)CCC(=O)NNC(=O)c2ccccc2O)c(C)s1` the activity change, negative = inhibition was 1.38%.
With `Cn1c(-c2sccc2OCc2cccc(C(F)(F)F)c2)n[nH]c1=S` the activity change, negative = inhibition was -82.6% (active).
In the case of `CCN(CC)CCNC(=O)CCCCCn1c(=O)[nH]c2cc(C(=O)OC)ccc2c1=O`, the activity change, negative = inhibition is reported as -8.49%.
For `O=C(Nc1ccccc1)/C(=C/c1ccc([N+](=O)[O-])cc1)NC(=O)c1ccccc1`, the activity change, negative = inhibition was -11.2%.
In the case of `COc1ccc(Nc2ncnc3ccc(Br)cc23)c(OC)c1`, the activity change, negative = inhibition is reported as -71.5% (active).
`O=C(NC1CC1)C1=C[C@H](c2coc3ccccc3c2=O)C[C@H](OCCCCO)O1` gave an activity change, negative = inhibition of -5.11%.
Compound `CCCCn1c(N)c(N(CC(C)C)C(=O)c2cccc(S(=O)(=O)N3CCN(C(C)=O)CC3)c2)c(=O)[nH]c1=O` has an activity change, negative = inhibition of 0.146%.
`COc1ccc(CC(=O)OC(C)C(=O)Nc2ccc(S(N)(=O)=O)cc2)cc1` (centres undefined) showed an activity change, negative = inhibition of -3.68%.
With `c1c2c(cc3sc(N4CCCCC4)nc13)OCCO2` the activity change, negative = inhibition was -55.1% (active).
With `O=C(O)c1cc(Cl)c(Cl)cc1C(=O)Nc1cccc2ncccc12` the activity change, negative = inhibition was 15.1%.
With `CSc1ccc(S(=O)(=O)NCC(=O)OCC(=O)NC2(C#N)CCCCC2)cc1[N+](=O)[O-]` the activity change, negative = inhibition was 4.69%.
In the case of `COc1ccccc1C(=O)NC(=S)Nc1ccccc1N1CCCCC1`, the activity change, negative = inhibition is reported as -53.8% (active).
